# Records with an inconclusive call do not appear. Active and inactive are the calls of the source. Calls follow the shape of the dose curve; as a rule, active = well fitted cell-killing curve with a large enough effect in the repeat runs; inconclusive = weak or mixed curves, or effect the other way; inactive = flat fitted curve, though single readings scatter.
# Test: qHTS RealTime-Glo MT Cell Viability Assay in HepG2 cells - 40 hour (AID 1224870); also: nearly all actives have a fitted effect of over 50% in size
# Settings: RealTime-Glo luminescence; series mostly up to 76.8 µM
# Text: National Center for Advancing Translational Sciences [NCATS]
# NIH Chemical Genomics Center [NCGC]
# U.S. Environmental Protection Agency [EPA]
# National Institutes of Environmental Health Sciences [NIEHS]
# National Toxicology Program [NTP]
# U.S. Food and Drug Administration [FDA]
# Measure of cell viability is critical in the cell-base assay. Analysis of cell viability is necessary for the characterization of cell responses to cytotoxic drugs and environmental stress. A RealTime-Glo MT Cell Viability Assay to monitor cell viability in real time of continues cell culture during 40 hours of compound treatment was used to screen Tox21 10K library compounds in HepG2 cells. The RealTime-Glo MT Cell Viability Assay is a nonlytic, homogeneous, bioluminescent method to measure cell viability in real time using a simple, plate-based method. The assay involves adding NanoLuc luciferase and a cell-permeant prosubstrate to cells in culture. Viable cells reduce the proprietary prosubstrate to generate a substrate for NanoLuc luciferase. This substrate diffuses from cells into the surrounding culture medium, where it is rapidly used by the NanoLuc Enzyme to produce a luminescent signal. The signal correlates with the number of viable cells, making the assay well suited for cytotoxicity studies.
# Tox21 Assay Protocol Summary:
# The mixture of HepG2 cell suspension and reagents were dispensed at 600cells/6 ul/well in 1536-well tissue culture treated black solid bottom plates using a Multidrop dispenser. After the assay plates were incubated at a 37 C/5% CO2 incubator for 5 hours, 23 nL of compounds dissolved in DMSO, positive and negative controls was transferred to the assay plate by a pintool work station. The plates were incubated at 37 C for 40 hours. The luminescence intensity were measured at 0h, 8h, 16h, 24h, 32h and 40h time points using ViewLux plate reader during compound treatment.
row,Compound,outcome
1,COC(=O)C1CCC(C(=O)OC)CC1 (stereo not given),inactive
2,Cc1cccc(Nc2cc(Cl)nc(SCC(=O)O)n2)c1C,inactive
3,CCN1CCCC1=O,inactive
4,C=CC(=O)NC(C)(C)CS(=O)(=O)O,inactive
5,O=C(O)Cc1cccc2ccccc12,inactive
6,Cc1cccc(C)c1O,inactive
7,O=C(OCc1ccccc1)c1ccccc1,inactive
8,N[C@@H](Cc1c[nH]c2ccc(O)cc12)C(=O)O,inactive
9,NC(=O)N1c2ccccc2C=Cc2ccccc21,inactive
10,Cn1cnc2c1c(=O)[nH]c(=O)n2C,inactive
11,NCCNc1cccc2ccccc12,inactive
12,CCCCCCCC(=O)OCC(O)CO (stereo not given),inactive
13,C1CNCCN1,inactive
14,C#C[C@]1(O)CC[C@H]2[C@@H]3CCC4=CC(=O)CC[C@@H]4[C@H]3CC[C@@]21CC,inactive
15,COc1cc2c(c(OC)c1OC)-c1ccc(OC)c(=O)cc1[C@@H](NC(C)=O)CC2,inactive
16,OC[C@@H](O)[C@@H](O)[C@H](O)[C@H](O)CO,inactive
17,CC(C)=CCC/C(C)=C/CO,inactive
18,Cc1cccc2ccccc12,inactive
19,COCC(C)N (stereo not given),inactive
20,CCCCOC(=O)CCCCCCCCC(=O)OCCCC,inactive

row,Compound,outcome
1,C/C=C/c1ccc(O)c(OC)c1,inactive
2,CCc1cc(C(N)=S)ccn1,inactive
3,c1ccc2[nH]c(-c3cscn3)nc2c1,inactive
4,CC1=NN(c2ccccc2)C(=O)C1,inactive
5,CC(=O)/C=C/C1=C(C)CCCC1(C)C,inactive
6,C=CCOC(=O)CC(C)C,inactive
7,NC(=O)NO,inactive
8,CC(C)(C)NCC(O)c1ccc(O)c(CO)c1 (stereo not given),inactive
9,Cc1c(N(C)C)c(=O)n(-c2ccccc2)n1C,inactive
10,CCN(CC)CCOC(=O)c1ccc(N)cc1,inactive
11,CCn1cc(C(=O)O)c(=O)c2ccc(C)nc21,inactive
12,CCOCCO,inactive
13,O=[N+]([O-])c1ccc(O)cc1,inactive
14,NC(=O)N/N=C/c1ccc([N+](=O)[O-])o1,inactive
15,NC(=O)OCC(COC(N)=O)c1ccccc1,inactive
16,COc1ccc(C(=O)c2ccccc2)c(O)c1,inactive
17,CCCCOCCOCCSC#N,inactive
18,CCCCCCCCCCCCCC(=O)OC(C)C,inactive
19,COc1cc(C=O)ccc1O,inactive
20,OCCCc1ccccc1,inactive

# — PubChem BioAssay (Tox21)
